Source: PubChem BioAssay AID1851 (National Center for Advancing Translational Sciences (NCATS), 2009)
Several values for one entry are separate records, joined by “and”; a condition that tells them apart may be missing. Equal entries are not always repeated. Hit rate of the full screen: of about 16,000 compounds, about 5,800 (36%) were called active. Not shown: some 23% with an inconclusive outcome. The list shows a part of the results. A number with no mark means an inactive call. The call rests on the fitted dose curve; in most records, active means well fitted curve in the direction sought with a large enough effect; inconclusive means small, poorly fitted or top-dose-only effect, or effect the other way; inactive means no such curve, though single readings can be large or run the other way.
On the % scale 0 is the no-effect control and ±100 the full control effect.

The compounds below were run against Cytochrome P450 2C19 (Homo sapiens) (UniProt P33261) (assay: Cytochrome panel assay with activity outcomes). Conditions: recombinant CYP, pro-luciferin dealkylation, luminescence, p450-cyp2c19; series mostly up to 57.1 µM; activity, negative = inhibition: at the top concentration.
Sequence of Cytochrome P450 2C19 (Homo sapiens) (P33261 whole entry, looked up): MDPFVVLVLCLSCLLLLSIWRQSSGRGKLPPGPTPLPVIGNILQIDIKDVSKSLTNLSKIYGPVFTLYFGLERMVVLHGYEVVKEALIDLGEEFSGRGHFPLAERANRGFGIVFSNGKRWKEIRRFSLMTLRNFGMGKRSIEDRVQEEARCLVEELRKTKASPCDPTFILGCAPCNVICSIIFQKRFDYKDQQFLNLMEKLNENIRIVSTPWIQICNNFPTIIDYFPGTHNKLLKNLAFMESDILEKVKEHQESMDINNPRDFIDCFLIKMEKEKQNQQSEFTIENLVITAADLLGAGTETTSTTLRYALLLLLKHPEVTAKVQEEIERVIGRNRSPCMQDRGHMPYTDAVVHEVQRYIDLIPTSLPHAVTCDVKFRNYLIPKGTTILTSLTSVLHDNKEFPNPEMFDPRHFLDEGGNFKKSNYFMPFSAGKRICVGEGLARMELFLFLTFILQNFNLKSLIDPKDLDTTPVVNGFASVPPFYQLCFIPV
For `CCOC(=O)N1CCN(C(=O)C(C)SCc2ccccc2)CC1` (centres undefined), the “activity, negative = inhibition” value was -27.1%.
In the case of `COc1ccc(CN2CN(c3ccc(Cl)cc3)C(=O)N(n3cnnc3)C2)cc1`, the “activity, negative = inhibition” value was -16.1%.
With `COc1ccc([C@@H](Nc2ccccn2)c2cc(C(C)(C)C)cc(C(C)(C)C)c2O)cc1` the AC50 was 2.51 µM (active).
For `O=Nc1c(O)n(Cc2ccc(Cl)c(Cl)c2)c2ccccc12`, the AC50 was 0.891 µM (active).
`Cc1cc(N2CCOCC2)nc(SCc2ccc(Cl)cc2Cl)n1` was tested, and the AC50 was 2.24 µM (active).
In the case of `COc1ccc(Oc2c(C=O)c3ccccc3n2C)cc1`, the AC50 was 2.82 µM (active).
`COc1ccccc1CN1CCCC2(CCN(C(=O)c3ccncc3)CC2)C1` was tested, and the “activity, negative = inhibition” value was -42.2%.
`C=CCCCCCCCCC(=O)Nc1c[nH]c(=O)[nH]c1=O` was tested, and the “activity, negative = inhibition” value was -4.48%.
For `CCCCn1nc2cc(C(=O)NCc3ccc(C(F)(F)F)cc3C(F)(F)F)ccc2c1OCC`, the AC50 was 12.6 µM (active).
With `O=C(Nc1ncc(Cc2cc(Cl)ccc2Cl)s1)c1ccc([N+](=O)[O-])cc1` the AC50 was 2 µM (active).
In the case of `CSC1=C(C#N)C(c2ccccc2Cl)C2=C(N1)c1ccccc1C2=O` (centres undefined), the AC50 was 0.355 µM (active).
In the case of `Cc1ccc(-c2noc(-c3cc4ccccc4oc3=O)n2)cc1`, the “activity, negative = inhibition” value was -22.9%.
`CN(C)C(=O)c1ccc(-c2cncnc2NCCN2CCOCC2)cc1` was tested, and the “activity, negative = inhibition” value was 9.7%.
For `O=C(C1CCN(S(=O)(=O)c2cccc3nsnc23)CC1)N1CCn2c1nc1ccccc12`, the AC50 was 10 µM (active).
In the case of `COc1ccccc1C(=O)NN1C(=O)C2C3C=CC(O3)C2C1=O` (centres undefined), the “activity, negative = inhibition” value was 9.47%.
In the case of `CCCCN(C)S(=O)(=O)c1ccc(C(=O)Nc2nnc(CSC)o2)cc1`, the “activity, negative = inhibition” value was -9.3%.
For `S=C1SCN(CCN2CCOCC2)CN1Cc1ccccc1`, the AC50 was 10 µM (active).
For `CCOC(=O)Cc1cc(=O)n2[nH]c(C)c(C#N)c2n1`, the “activity, negative = inhibition” value was 31.1%.
With `C=CCn1c(=O)c2c(nc(-c3ccc(S(=O)(=O)O)cc3)n2C)n(C)c1=O` the “activity, negative = inhibition” value was 21.2%.
In the case of `C=C1C(=O)C=C2CN(C(=O)c3ccccc3)[C@@](Cc3ccc(F)cc3)(C(=O)OC)[C@@H]12`, the AC50 was 5.01 µM (active).
For `S=C1N(c2ccccc2)C(c2ccc(Cl)cc2)N2CCCN12` (centres undefined), the AC50 was 2.24 µM (active).
With `COCCN1C(=O)C(=O)/C(=C(/O)c2cccc(OC)c2)C1c1ccco1` (centres undefined) the “activity, negative = inhibition” value was -15.3%.
With `Nc1nonc1-c1nc2ccccc2n1Cc1ccc(F)cc1Cl` the AC50 was 0.0794 µM (active).
In the case of `O=C(c1ccc2nc3ccc(Cl)cc3c(=O)n2c1)N1CCOCC1`, the “activity, negative = inhibition” value was -7.4%.
For `NC(=O)N/N=C\c1ccc([N+](=O)[O-])o1`, the activity, negative = inhibition was -7.91% [at 25.6 µM].
With `O=C(Oc1ccccc1)N1CCC2(CC1)CN(c1ccncc1)C2` the AC50 was 7.94 µM (active).
With `COc1cc(C2C(C#N)=C(N)N(Nc3ccccc3)C3=C2C(=O)CC(C)(C)C3)ccc1OCc1cccc(F)c1` (centres undefined) the AC50 was 7.08 µM (active).
With `CC(=O)c1cnc2c(C(=O)O)cnn2c1C` the “activity, negative = inhibition” value was -3.66%.
In the case of `O=C1CCCc2ccccc2N1Cc1ccccc1Cl`, the AC50 was 1 µM (active).
`COCC(=O)N1CCC2(CC1)CN(C(c1ccccc1)c1ccccc1)C2` was tested, and the “activity, negative = inhibition” value was -8.51%.
In the case of `CC1=C(C(=O)O)N2C(=O)C(NC(=O)c3ccn(C)n3)C2SC1` (centres undefined), the AC50 was 25.1 µM (active).
For `COc1ccccc1/C=N/NC(=Nc1ccc(C)cc1)c1nc2ccccc2s1`, the “activity, negative = inhibition” value was -4.38%.
For `CCCc1c(OCCCOc2ccc(OCC(=O)O)cc2)ccc(CC=O)c1O`, the “activity, negative = inhibition” value was 14%.
For `Cc1cc(NC(=O)c2c(F)cccc2F)n(-c2nc3ccccc3[nH]2)n1`, the AC50 was 11.2 µM (active).
Compound `Cn1c(=O)c2[nH]c(SCCN3CCOCC3)nc2n(C)c1=S` has an activity, negative = inhibition of -14.1% [at 11.4 µM].
With `COc1ccc(-n2c(=O)c(-c3ccccc3)nc3cnc(N4CCNCC4)nc32)cc1` the “activity, negative = inhibition” value was -16.4%.
`CC[N+](C)(CC)CCC[n+]1c(-c2ccccc2)c2cc(N)ccc2c2ccc(N)cc21` was tested, and the AC50 was 1.58 µM (active).
In the case of `CCOc1cc(CN2CCN(c3ccc(C(C)=O)cc3)CC2)ccc1OC`, the “activity, negative = inhibition” value was -19.8%.
`Nc1nc2c(nc(Br)n2[C@@H]2O[C@H]3COP(=O)(O)O[C@@H]3[C@H]2O)c(=O)[nH]1` was tested, and the “activity, negative = inhibition” value was 36.8%.
For `c1cn(-c2ccnc(-c3ccc4c(c3)OCO4)n2)cn1`, the AC50 was 10 µM (active).
With `COC(=O)N1CCC2(CC1)CN(C(=O)Nc1ccccc1)C2` the “activity, negative = inhibition” value was -13.3%.
For `CN(CCCNC(=O)C1CCC(=O)N1Cc1ccccc1Cl)c1ccccc1` (centres undefined), the AC50 was 10 µM (active).
`Cc1noc(C)c1-c1nc(NCc2cccs2)c2ccccc2n1` was tested, and the “activity, negative = inhibition” value was -38.6%.
For `CCN(CC)C(=O)C1CCCN(c2ccc([N+](=O)[O-])cc2/C=N/NC(=O)c2ccc([N+](=O)[O-])cc2)C1` (centres undefined), the AC50 was 14.1 µM (active).
For `C[C@@H]1C[C@H]2[C@H]3C[C@@H](F)C4=CC(=O)C=C[C@]4(C)[C@@]3(Cl)[C@@H](O)C[C@@]2(C)[C@@H]1C(=O)COC(=O)C(C)(C)C`, the “activity, negative = inhibition” value was -30.8% [at 25.6 µM].
With `Cc1cc2c(cc1C)NC1=C(N2)O[C@H](c2c[nH]c3ccc(COc4ccccc4)cc23)C1=O` the AC50 was 0.501 µM (active).
With `CCC/C=C(\CCC)C(NS(=O)(=O)c1ccc(C(F)(F)F)cc1)c1ccc(-c2ccccc2)cc1` (centres undefined) the AC50 was 7.94 µM (active).
In the case of `CNCC[C@H](Oc1ccccc1C)c1ccccc1`, the “activity, negative = inhibition” value was -21.1%.
In the case of `CC(C)NC(=O)N1CCCC2(CCN(C(=O)c3ccncc3)CC2)C1`, the “activity, negative = inhibition” value was -9.81%.
Compound `CCc1cc2c(nc1CC)CCN(CC/C(C)=N/OCC[C@@H]1C=C[C@H](OC(C)=O)[C@H](COC(C)=O)O1)C2` has an activity, negative = inhibition of 7.29% [at 11.4 µM].
In the case of `Brc1ccc(-c2nnc(-c3ccccc3)c(N3CCSCC3)n2)cc1`, the AC50 was 14.1 µM (active).
With `CCc1c(O)nc2sc3ccccc3n2c1=O` the “activity, negative = inhibition” value was 8.36%.
`CC(=O)NCCNc1cc(-c2ccccc2C)ncn1` was tested, and the “activity, negative = inhibition” value was 9.99%.
With `O=C(c1cccc(F)c1)N1CCC2(CC1)CN(c1ccncc1)C2` the AC50 was 3.16 µM (active).
With `O=C(O)COc1ccc(OCCNC[C@@H](O)COc2ccccc2)cc1` the “activity, negative = inhibition” value was -33.9%.
In the case of `CCCNC(=O)OC[C@H]1O[C@@H](CCO/N=C2/[C@H]3O[C@@H]3[C@@H](O)[C@H]3[C@H]2CCn2c(=O)n(-c4ccccc4)c(=O)n23)C=C[C@@H]1Oc1ccc(OC)cc1`, the activity, negative = inhibition was -3.58% [at 11.4 µM].
`CCCCCCCCn1cc(C(C)=O)c(=O)[nH]c1=O` was tested, and the AC50 was 17.8 µM (active).
In the case of `COC(=O)N1CCC2(CC1)CCN(c1cccc(-c3ccccc3)c1)CC2`, the “activity, negative = inhibition” value was -33%.
In the case of `COC(=O)c1c(NC(=O)CC2Nc3ccccc3NC2=O)sc(C)c1C` (centres undefined), the AC50 was 11.2 µM (active).
For `COc1ccc(CNC(=O)Cc2csc(Nc3nc(=S)[nH]c4ccccc34)n2)cc1`, the AC50 was 2.82 µM (active).
With `CCN1C(=O)[C@H]2[C@H]3[C@H](O)[C@H](O)C/C(=N/OC[C@@H](O)COCc4ccco4)[C@@H]3CC[C@@H]2C1=O` the activity, negative = inhibition was 29.6% [at 11.4 µM] and 41.4% [at 11.4 µM].
In the case of `O=C(NCCCN1CCc2ccccc2C1)C1CCN(S(=O)(=O)N2CCCC2)CC1`, the “activity, negative = inhibition” value was -24.9%.
For `COc1ccccc1CN1CCCC2(CCN(C(=O)c3ccco3)CC2)C1`, the “activity, negative = inhibition” value was 8.58%.
With `Cc1cc(C(=O)Nc2ccc(N3CCOCC3)cc2)c2ccccc2n1` the “activity, negative = inhibition” value was -16.6%.
`COc1ccc(CNc2ccnc(-c3ccccc3CN(C)C)n2)c(OC)c1` was tested, and the “activity, negative = inhibition” value was 40.8%.
`Cc1ccc(SCc2nnc(NC(=O)c3ccccc3)s2)cc1` was tested, and the “activity, negative = inhibition” value was -23.4%.
With `Cc1nc2ncnn2c(C)c1CCC(=O)Nc1ccc(S(=O)(=O)N2CCCCCC2)cc1` the “activity, negative = inhibition” value was -27.7%.
`COc1ccc(NC(=O)N2CC3(CCN(C(=O)c4ccco4)CC3)C2)cc1` was tested, and the “activity, negative = inhibition” value was -32.6%.
With `COC(=O)[C@@H]1[C@@H]2C[C@H]3c4[nH]c5cc(OC)ccc5c4CCN3C[C@@H]2C[C@H](OC(=O)c2cc(OC)c(OC)c(OC)c2)[C@H]1OC` the activity, negative = inhibition was -17.8% [at 25.6 µM].
With `O=C1c2ccccc2C(=O)c2c(NC3CCCCC3)ccc(Nc3ccc(S(=O)(=O)O)cc3)c21` the AC50 was 3.98 µM (active).
In the case of `Nc1nc2ncc(CNc3ccc(C(=O)N[C@@H](CCC(=O)O)C(=O)O)cc3)nc2c(=O)[nH]1`, the “activity, negative = inhibition” value was 9.66% [at 25.6 µM].
In the case of `C/C(=N\N1CCN(C2c3ccccc3-c3ccccc32)CC1)c1ccncc1`, the AC50 was 3.16 µM (active).
In the case of `Cc1occc1C(=O)NNC(=O)Cc1ccccc1`, the AC50 was 10 µM (active).
`CC1=Nc2ccccc2/C1=C\c1nc(-c2ccc(C(F)(F)F)cc2)oc1O` was tested, and the AC50 was 14.1 µM (active).
With `CC(C)NC(=O)N1CC2(CCN(S(=O)(=O)c3ccccc3)CC2)C1` the “activity, negative = inhibition” value was 14.7%.
With `CCNc1ncc2nc(-c3ccc(Cl)cc3)c(=O)n(C)c2n1` the “activity, negative = inhibition” value was -25.3%.
`CCNc1ncc2nc(CCc3ccccc3)c(=O)n(C)c2n1` was tested, and the AC50 was 2.51 µM (active).
With `CC(=O)c1cccc(NC(=O)CCC2CCCC2)c1` the AC50 was 3.55 µM (active).
With `Cn1c(=O)c(CCc2ccccc2)nc2cnc(Oc3ccccc3)nc21` the AC50 was 25.1 µM (active).
In the case of `COc1ccc(NC(=O)N2CCCC3(CCN(C(=O)c4cnccn4)CC3)C2)cc1`, the “activity, negative = inhibition” value was -10.3%.
For `CS(=O)(=O)c1ccc(/C=N\NC(N)=S)cc1`, the activity, negative = inhibition was -0.291% [at 11.4 µM].
In the case of `COC(=O)C/C=C\[C@H](C)[C@H](CO)NS(=O)(=O)c1ccc(C)cc1`, the activity, negative = inhibition was 44.8% [at 11.4 µM].
For `COc1ccc(C(=O)N2CCC3(CCN(Cc4ccncc4)CC3)CC2)cc1`, the “activity, negative = inhibition” value was -24.1%.
In the case of `Nc1nc(-c2ccccc2)c(-c2ccccc2)s1`, the AC50 was 8.91 µM (active).
In the case of `COc1ccc(Oc2ncc3nc(-c4cccs4)c(=O)n(Cc4cccc(OC)c4)c3n2)cc1`, the “activity, negative = inhibition” value was -27.5%.
For `Cc1cc(C)c(NC(=O)C2CCCN2C)c(C)c1` (centres undefined), the “activity, negative = inhibition” value was -28.8%.
For `CCNc1ncc2nc(-c3ccc(F)cc3)c(=O)n(-c3ccccc3)c2n1`, the “activity, negative = inhibition” value was 14.6%.
In the case of `O=C(NNC(=S)Nc1ccccc1)c1ccco1`, the “activity, negative = inhibition” value was 21.4%.
In the case of `Cc1ccc(S(=O)(=O)NC(=O)NN2C[C@H]3CCC[C@@H]3C2)cc1`, the AC50 was “inactive”.
For `CO[C@H]1COC(=O)[C@H](C)COC(=O)C/C=C\[C@@H](C)[C@H](OC)COC(=O)C/C=C\[C@@H]1C`, the activity, negative = inhibition was -42.3% [at 11.4 µM].
With `CN(CCc1ccccn1)Cc1ccc(Cl)cc1Cl` the AC50 was 0.447 µM (active).
In the case of `CC(C)N1CCN(c2ccc(OC[C@@H]3CO[C@@](Cn4cncn4)(c4ccc(Cl)cc4Cl)O3)cc2)CC1`, the AC50 was “inactive”.
For `O=C1c2ccccc2C(=O)N1Cc1cc(-c2ccccc2Cl)no1`, the AC50 was 10 µM (active).
In the case of `Cn1c(-c2ccccc2)cnc1N`, the “activity, negative = inhibition” value was -26.7%.
`Cc1ccc(S(=O)(=O)O[C@H]2C[C@@H](C(C)(C)C)CC[C@@H]2c2ccccc2)cc1` was tested, and the AC50 was 3.16 µM (active).
In the case of `Nn1nnc2ccccc21`, the “activity, negative = inhibition” value was -11.1%.
For `COc1ccccc1CNc1ncnc2ccc(-c3ccccc3C#N)cc12`, the AC50 was 7.94 µM (active).
In the case of `C[C@@H]1CN2[C@H](c3ccc(Br)cc3)[C@H](C)CC[C@H]2C(=O)O1`, the “activity, negative = inhibition” value was -28.6% [at 11.4 µM].
In the case of `CCc1nc(SCC(=O)NCCc2ccccc2)c2oc3ccccc3c2n1`, the AC50 was 0.562 µM (active).
